Test results: PubChem BioAssay (NCATS)
Results filed as inconclusive are left out. A call without a number means that no potency is given here. Active and inactive are the calls of the source. Calls come from the whole dose curve; as a rule, active = well fitted inhibition curve with a large enough effect; inconclusive = small, poorly fitted or top-dose-only effect; inactive = flat fitted curve, though single readings scatter.

What follows are compounds tested against Glutathione peroxidase 1 (Homo sapiens) (UniProt P07203) (assay: Primary qHTS Assay for Inhibitors of Recombinant Selenoprotein Glutathione Peroxidase 1 (GPX1) (AID 1845191; note: nearly all actives have a fitted effect of over 65% in size)). Details: recombinant GPX1, GR-coupled NADPH fluorescence, 15 min; series mostly up to 48.8 µM.
Sequence of Glutathione peroxidase 1 (Homo sapiens) (P07203 whole entry, looked up): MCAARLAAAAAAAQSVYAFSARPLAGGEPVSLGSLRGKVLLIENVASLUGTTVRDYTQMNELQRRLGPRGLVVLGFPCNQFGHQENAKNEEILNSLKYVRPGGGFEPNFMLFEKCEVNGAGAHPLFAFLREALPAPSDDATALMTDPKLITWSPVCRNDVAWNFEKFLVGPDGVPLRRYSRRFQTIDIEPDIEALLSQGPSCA
Text: Assay Provider: Elias S.J. Arner MD PhD.
Department of Medical Biochemistry and Biophysics
Karolinska Institutet, Solna, Stockholm, Sweden
Selenoprotein glutathione peroxidases (GPX), like the ubiquitously expressed GPX1 and the ferroptosis modulator GPX4, enact their antioxidant activities by reducing hydroperoxides using glutathione. […] GPX1 and GPX4 inhibitors have thus shown promise as anti-cancer agents. Existing inhibitors are often promiscuous, or modulate GPX activity only indirectly, so novel direct inhibitors identified through screening against GPX1 and GPX4 could be valuable. Here, we developed optimized glutathione reductase (GR)-coupled GPX assays for the biochemical high-throughput screen (HTS) of almost 12,000 compounds with known mechanisms of action. Initial hits were triaged using a GR counter-screen, assessed for isoform specificity using a separate GPX2 assay, and were assessed for general selenocysteine-targeting activity using a thioredoxin reductase (TXNRD1) assay. With this suite of assays, we identified novel GPX1/GPX2- and GPX4-specific inhibitors and can here present a validated pipeline for future discovery research for selenoprotein-targeting agents.
SEQUENCE No. (e.g., 1, 2, 3, etc.); […] (e.g., Cells, Incubation, Reagent, etc.); VALUE; DESCRIPTION.
1; Reagent 1; 3 uL; GPx1 enzyme or no enzyme control in 1536-well, black, solid Greiner assay plate.
2; Compound; 25 nL; Kalypsis pin tool (Wako USA) equipped with a 1536-well pin head.
3; Incubation; 30 min; room temperature.
4; Reagent 2; 1 uL; 10 nM GPX1, 1 mM GSH, 0.5 mM CHP, 0.5 mM NADPH, 100 nM GR, 0.01% BSA substrate
5; Detection; Fluorescence; ViewLux microplate reader, excitation 340 nm and emission 450 nm.
6; Incubation; 15 min; room temperature.
7; Detection; Fluorescence; ViewLux microplate reader, excitation 340 nm and emission 450 nm.
NOTES (numbers refer to Sequence numbers above)
1. 3 uL of 16.66 nM GPX1 and 0.016% BSA in assay buffer (50 mM Tris-HCl, 2 mM EDTA (pH 7.5), 150 mM NaCl) was added to columns 3-48 of 1536-well assay plates using a BioRAPTR Flying Reagent Dispenser (Let's Go Robotics (LGR), Carlsbad, CA). A no-enzyme control (0.01% BSA in TES assay buffer) was added to columns 1-2.
2. 25 nL of test compounds and DMSO controls were added to each well with a pin tool (Kalypsys).
3. The assay plates were incubated for 30 minutes at room temperature.
4. 1 uL of master mix (500 nM glutathione reductase (GR), 5 mM reduced glutathione (GSH), 2.5 mM NADPH in assay buffer) was added. 1 uL of cumene hydroperoxide (CHP) ([2.5 mM] in 50% EtOH) was then added within 5 minutes to initiate the reaction. Final concentrations were: 10 nM GPX1, 1 mM GSH, 0.5 mM CHP, 0.5 mM NADPH, 100 nM GR, 0.01% BSA.
5. Initial fluorescence readout (t=0) at 340/450 nm was measured using a ViewLux multimodal detector (PerkinElmer, Waltham, MA).
7. Endpoint fluorescence readout (t=15) at 340/450 nm was measured 15 min after room temperature incubation.
Potency is the fitted concentration of half-maximal effect.

SMILES | Potency
COc1ccc(N(C(=O)Nc2c(C)cccc2C)c2cc(Nc3ccc(N4CCN(C)CC4)cc3)ncn2)c(OC)c1 | inactive
CC(=O)N1CCN(CCOc2ccc(C3CCN(C4=Nn5c(nnc5C(F)(F)F)CC4)CC3)cc2)CC1 | inactive
COC(=O)c1sccc1S(=O)(=O)Nc1ccc(Nc2ccccc2)cc1OC | inactive
C[C@H]1CO[C@@H]2Cn3cc(C(=O)NCc4ccc(F)cc4F)c(=O)c(O)c3C(=O)N12 | inactive
CC1(C)CCCC2(C)C1C(OC(=O)/C=C/C=C/C=O)C=C1COC(=O)C12O (stereo not given) | inactive
COc1cc2c(cc1OC(C)C)[C@H](c1ccc(Cl)cc1)N(c1ccc(N(C)CC3CCC(N4CCN(C)C(=O)C4)CC3)cc1)C(=O)C2 (stereo not given in full) | inactive
CC(C)NC(=O)N1CC[C@H](N=C2Nc3cc(F)ccc3N(CC(F)F)c3ccc(Cl)cc32)C1 | inactive
CC/C=C\CC1C(=O)C=CC1(CCCCC1CCC(=O)O1)OC(C)=O (stereo not given) | inactive
C=C1[C@H]2CC[C@H](C(=O)O)[C@@]23CC[C@H](C3)C1(C)C | inactive
CC1(C)CC[C@]2(C(=O)O)[C@H](O)C[C@]3(C)C(=CCC4[C@@]5(C)CC[C@H](O[C@@H]6O[C@H](CO[C@@H]7OC[C@H](O)[C@H](O)[C@H]7O[C@@H]7OC[C@H](O)[C@H](O)[C@H]7O)[C@@H](O)[C@H](O)[C@H]6O)C(C)(C)C5CC[C@]43C)[C@@H]2C1 (stereo not given in full) | inactive
O=C1COc2nccc(-c3ccccc3F)c2CN1Cc1cc(C(F)(F)F)cc(C(F)(F)F)c1 | inactive
CCn1c(=O)n([C@H]2CCCN(c3nccc(-c4cc5ccccc5o4)n3)C2)c2ccccc21 | inactive
CCn1c(-c2nonc2N)nc2c(C#CCO)ncc(OCCCN)c21 | inactive
C[C@H]1C[C@@H]2[C@H]([C@@H](O)C[C@@]3(C)[C@H]2CC[C@]3(O)C(=O)COC(=O)CCC(=O)O)[C@@]2(C)C=CC(=O)C=C12 | inactive
CCCN(CC)C(CC)C(=O)Nc1c(C)cccc1C (stereo not given) | inactive
Cc1nc(Nc2cnn(C3CCNCC3)c2)nc2c1N(C)C(=O)c1cc3ccccc3cc1N2C | inactive
O=c1ccc2ccc(OCCCCN3CCN(c4cccc5sccc45)CC3)cc2[nH]1 | inactive
C=CC(=O)Nc1cc(-n2c(=O)ccc3cnc4ccc(-c5ccc(NS(C)(=O)=O)cc5)cc4c32)ccc1C | inactive
O=C(Nc1ccc(C(O)(C(F)(F)F)C(F)(F)F)cc1)c1ccc(C(F)(F)F)cc1 | inactive
Cc1cccc(C#Cc2cc(F)cc(C#N)c2)n1 | inactive

SMILES | Potency
COC(=O)c1ccnc(-c2cc(C(=O)Nc3ccc(C4(N)CC4)cc3)ccn2)c1 | inactive
Cc1ccc(C2(O)CCN(CCCC(=O)c3ccc(F)cc3)CC2)cc1 | inactive
CC(=O)O[C@@H]1CC2C(C)(C)C(=O)C=C[C@]2(C)C2CC[C@@]3(C)[C@H](c4ccoc4)OC(=O)[C@H]4O[C@]43[C@@]21C (stereo not given in full) | inactive
Nc1nc(OCc2cc(Br)cs2)c2[nH]cnc2n1 | inactive
COC(=O)CC[C@@H](C)C1CCC2C3CCC4C[C@H](OC(C)=O)CCC4(C)C3C[C@H](O)C21C (stereo not given in full) | inactive
C=C(C)C(=O)O[C@H]1[C@H]2C(=C)C(=O)O[C@@H]2/C=C(\CO)CC/C=C(/C=O)[C@@H]1O | inactive
COCCN(C(=O)c1cc(OC)c(OC)c(OC)c1)c1nc(-c2ccccc2)cs1 | inactive
COC(=O)N1CCC(n2ncc3c(N4CCOCC4)nc(-c4ccc(NC(=O)NC5CC5)cc4)nc32)CC1 | inactive
COc1ccc(OC)c(-c2ccc(NC(=O)c3ccncc3F)cc2)c1 | inactive
Cc1sc2c(c1C)C(c1ccc(Cl)cc1)=N[C@@H](CC(=O)Nc1ccc(OCCOCCOCCOCCNc3cccc4c3C(=O)N(C3CCC(=O)NC3=O)C4=O)cc1)c1nnc(C)n1-2 (stereo not given in full) | inactive
CC(=O)OC1CCC2(C)C(CCC3(C)C2CC=C2C4C(C)C(C)CCC4(C)CCC23C)C1(C)C(=O)O (stereo not given) | inactive
Nc1nc2c(c(N3CC[C@@H](N)C3)n1)CCCc1ccccc1-2 | inactive
Cc1ccc(-c2cn3c4c(sc3n2)CCCC4)cc1 | inactive
C=C1C(=O)O[C@@H]2C[C@]3(C)[C@@H](CCC(C)O)[C@@H]3C[C@H]12 (stereo not given in full) | inactive
CCOc1ccc(S(=O)(=O)N2CCCCCC2)c2ccccc12 | inactive
C=CC(=O)Nc1ccc(CN2C(=O)N(c3cc(OC)cc(OC)c3)Cc3cnc(Nc4ccc(N5CCN(C)CC5)cc4)nc32)cc1 | inactive
O=C(NNc1nc2cc(F)ccc2n2cccc12)c1cnccn1 | inactive
COc1cc(OC)c(NC(=O)c2ccc(Cc3cc4c(cc3C)C(C)(C)CCC4(C)C)o2)c(OC)c1 | inactive
CC[C@H](C)/C=C(C)/C=C/C1=CC2=C(Cl)C(=O)[C@](C)(O)[C@H](OC(C)=O)[C@H]2CO1 | inactive
CC[C@@H](C)Nc1cc(C(=O)NC2CC3CC[C@@H](C2)N3c2ccc(C(=O)C3CC3)cn2)c(C)cc1C(N)=O (stereo not given in full) | 16.3 µM (active)
